# Screening data: PubChem BioAssay, several laboratories
# CYP2C9 inhib = blockers of cytochrome P450 2C9 activity – biochemical, luminescence, ADME assay, primary screen | CYP2C9 Supersomes, luciferin-H conversion | inhibition, % at 5 µM | AID 777, 2007 | 96,000 tested, 20% active;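 active means blocking of liver enzyme CYP2C9 beyond about 50% at 5 µM, limit read from the data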
# CYP2C19 activ = human CYP2C19 activators, primary screen, biochemical, luminescence | Cytochrome P450 2C19 (Homo sapiens), P33261 | recombinant CYP2C19, luciferin-H EGE luminescence; stronger effect = higher value; 0 = fully inhibited enzyme, 1 = untreated enzyme | activation factor at 5 µM | 96,000 tested, under 10 active;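 active means activation factor of at least 2 at 5 µM in the primary screen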;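 further: 0 = wells with 2.5 mM tranylcypromine and 1 = vehicle-only wells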
# Target sequence (P33261 whole entry, looked up): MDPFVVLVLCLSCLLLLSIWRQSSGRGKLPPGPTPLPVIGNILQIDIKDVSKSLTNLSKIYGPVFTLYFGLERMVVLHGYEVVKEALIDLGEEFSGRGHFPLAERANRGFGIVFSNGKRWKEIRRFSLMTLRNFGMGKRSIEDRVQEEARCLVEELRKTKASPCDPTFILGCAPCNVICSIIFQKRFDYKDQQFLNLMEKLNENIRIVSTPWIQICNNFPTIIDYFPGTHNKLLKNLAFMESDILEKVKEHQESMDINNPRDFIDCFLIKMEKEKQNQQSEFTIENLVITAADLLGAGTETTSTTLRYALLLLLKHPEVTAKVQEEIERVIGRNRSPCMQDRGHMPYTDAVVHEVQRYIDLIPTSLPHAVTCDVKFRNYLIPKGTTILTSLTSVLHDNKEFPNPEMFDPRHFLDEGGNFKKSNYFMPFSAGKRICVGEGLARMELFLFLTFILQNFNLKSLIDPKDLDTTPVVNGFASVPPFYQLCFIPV
# Measles CPE = compounds protecting cells from measles virus cytopathic effect, primary screen, measles RdRp inhibitor project, single point, MLSMR library, absorbance; Measles virus-infected cells, CPE protection; protection (pct of control), % at 4 µM; 140,000 tested, 1.5% active; AID 841, 2007; in the data active means protection mostly above about 24%, no sharp cut-off; inactive means mostly below about 26%
# CYP2C19 inhib = blockers of cytochrome P450 2C19 activity – biochemical, luminescence, ADME assay, primary screen. P33261. CYP2C19 Supersomes, luciferin-H EGE luminescence, 30 min. inhibition, % at 5 µM. 96,000 tested, 21% active;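 active means CYP2C19 inhibition above a set limit at 5 µM in the primary screen, cut at about 50% in these data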;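 further: plate controls were negative control wells for no effect and 2.5 mM tranylcypromine positive control for full effect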
# CYP2C9 act = human CYP2C9 activators, primary screen, biochemical, luminescence; 96,000 tested, 1.4% active; activation factor at 5 µM; recombinant CYP2C9, luciferin-H conversion; stronger effect = higher value; factor 1 = untreated enzyme, 0 = blocked;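 active means activation factor of 2 or more for CYP2C9 at a 5 µM dose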;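 further: 0 = sulfaphenazole-blocked wells and 1 = vehicle-only wells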
# Starred values were filed as active, the others as inactive; / = not tested or not shown. A selection: hits, their analogues and other compounds. The true share with any hit is near 22%.
SMILES,CYP2C9 inhib,CYP2C19 activ,Measles CPE,CYP2C19 inhib,CYP2C9 act
NNC(=O)CNC(c1ccccc1)c1cc(Br)ccc1NC(=O)c1ccccc1Br (stereo not drawn),58.2*,0.6,39.1,38.3,0.4
C=CCc1ccc(OCC(O)CN2CCC(Cc3ccccc3)CC2)c(OC)c1 (stereo not drawn),-6.8,0.5,4.2,54.6*,1.1
Clc1ccccc1N1CCN(c2ncnc3nc[nH]c23)CC1,0.4,0.8,11.4,21.2,1
COc1ccc(N(CC(=O)NCC2CCCO2)S(=O)(=O)c2c(C)noc2C)cc1 (stereo not drawn),11.3,0.7,11.1,31.2,0.9
CCOCCN1CCN(c2c(CC)c(C)nc3cc(-c4cc(OC)cc(OC)c4)nn23)CC1,/,/,5.8,/,/
CCCCOC1(c2ccccc2)NC(=S)NN=C1c1ccccc1 (stereo not drawn),94.7*,0.2,7.2,78.8*,0.1
CC(C)C(C(=O)OCC(=O)c1ccc2c(c1)NC(=O)CO2)N1C(=O)c2ccccc2C1=O (stereo not drawn),7.0,0.9,7.7,14.9,0.9
CCOC(=O)c1c(CN2CCCCC2)n(C)c2cc(Br)c(OC)cc12,34.4,0.9,6.2,11.9,0.7
O=C(NCc1ccccn1)c1ccc(Cn2cc(Br)cn2)o1,0.5,1,9.3,4.3,1
CCOC(=O)N1CCN(C(=O)CN(c2ccc(Cl)c(C(F)(F)F)c2)S(C)(=O)=O)CC1,11.7,0.4,6.2,56.4*,0.9
COc1ccc(CSc2nc(CSC)cc(N3CCOCC3)n2)cc1,30.8,0.5,11.6,46.7,0.7
COc1cc(-c2nn3c(COc4ccccc4)nnc3s2)cc(OC)c1OC,25.4,0.9,4.0,11.9,0.7
COc1ccc(OC)c(C(c2nnnn2CCC(C)C)N2CCN(C(=O)c3ccco3)CC2)c1 (stereo not drawn),74.3*,0.3,5.5,66.9*,0.3
Oc1cc(Cc2ccccc2)cnc1CN1CCOCC1,-5.5,0.6,9.0,41.6,1.1
Cc1cc(C)cc(C(=O)O/N=C(\N)c2ccc(Br)cc2)c1,-247.1,1.1,7.5,-13.3,3.5*
Cn1c(SCC(=O)Nc2ccc(F)cc2F)nnc1-c1cccnc1,19.1,0.9,5.4,11.6,0.8
CCOC(=O)CCNC(=O)Nc1ccc2nc(C)n(Cc3ccc(Cl)cc3)c(=O)c2c1,70.8*,0.5,38.3*,48.2,0.3
O=C(CN1C(=O)CC(c2ccccc2)=Nc2ccccc21)NCc1ccco1,71.0*,0.6,12.2,40.5,0.3
COc1ccccc1NC(=O)CCN1CCN(CCC(=O)Nc2ccccc2OC)CC1,15.9,0.8,/,21.5,0.8
